Data as given in PubChem BioAssay AID1578 (Sanford-Burnham Center for Chemical Genomics, 2009).
Screen size: about 290,000 compounds; about 3,000 (1%) were called active. The full list was thinned out, with actives kept by preference. A number with no mark means an inactive call. Cut-off read from the data, not from the text of the source: active = inhibition mostly above about 36% (no sharp cut-off); inactive = mostly below about 34%.

assay: inhibition of NOD1-driven NF-kB reporter – cell-based, luminescence, uHTS, primary screen (AID 1578); details: NOD1-driven NF-kB luciferase reporter cells, at 4 µM, active compounds read high;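 note: HEK-293T reporter cells stimulated with the NOD1 agonist gamma-tri-DAP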

| SMILES | inhibition |
| --- | --- |
| COc1ccc(C(CCN(Cc2ccc(OC)c(OC)c2)C(=O)CCl)c2ccccc2)cc1 (stereo unspecified) | 82.9% (active) |
| Cc1csc2c(N3CCN(C(=O)Nc4ccc(OC(F)(F)F)cc4)CC3)ncnc12 | 22.6% |
| O=C1CCC(C(=O)Nc2ccccc2)N1 (stereo unspecified) | -23% |
| O=C(CSc1nccn1Cc1ccc(F)cc1)NC1CCCC1 | -2.9% |
| Cc1cccc(NS(=O)(=O)c2cc(NC(=O)CC(=O)c3ccc([N+](=O)[O-])cc3)ccc2C)c1 | 41.5% |
| Cc1ccsc1/C=N/N=C/c1sccc1C | 76.7% (active) |
| COc1ccccc1-c1nc(C#N)c(N2CCN(c3ccccc3)CC2)o1 | -2.9% |
| COC(=O)c1ccc(CSc2n[nH]c(-c3ccccc3)n2)o1 | -16.9% |
| O=c1c2c(nc3cc(-c4ccc(F)cc4)[nH]n13)CCCC2 | -40.5% |
| Cc1c(C2=CCN(S(=O)(=O)c3ccc(Br)cc3)CC2)c2ccccc2n1C | 0.5% |
| O=C(Oc1ccc2c(-c3ccccc3)cc(=O)oc2c1)C1CCCCC1 | 13.8% |
| CC(Cl)C(=O)c1c[nH]c2ccccc12 (stereo unspecified) | -10.4% |
| CC(=O)c1ccc(N2CCN(C(=O)C(=O)c3cn(CC(=O)N4CCCCCC4)c4ccccc34)CC2)cc1 | -25.9% |
| O=C1c2ccccc2C2=Nc3ccccc3SC(c3ccc(Cl)cc3)C12 (stereo unspecified) | 74.7% (active) |
| Cc1c(C#N)c(NC(=O)C(C)C)n(Cc2ccccc2)c1C | -2.8% |
| Cc1cc(=O)oc(C)c1C(=O)OCC(=O)c1ccc(Br)cc1 | -27.3% |
| O=C(c1cc(-c2ccccc2)n[nH]1)N1CCc2c([nH]c3ccccc23)C1c1ccccn1 (stereo unspecified) | -14.3% |
| CCOC(=O)c1cc(C)n(-c2c(C)n(C)n(-c3ccccc3)c2=O)c1C | -12.8% |
| COC(=O)c1cccc(NC(=O)C2COc3ccccc3O2)c1 (stereo unspecified) | -42.9% |
| CC(C)N(C(=O)COC(=O)c1ccccc1C(=O)c1ccc(Cl)c([N+](=O)[O-])c1)C(C)C | -13.9% |
| CC1=CC(=O)C(C(C)C)=C/C1=C(\c1cc(C(C)C)c(OP(=O)(O)O)cc1C)c1ccccc1C(=O)O | 69.3% (active) |
| COc1ccc(N(C(=O)c2ccco2)C(C(=O)NC2CCCC2)c2cccs2)c(OC)c1 (stereo unspecified) | -2.6% |
| Cc1cc(C(=O)CN2C(=O)c3ccccc3C2=O)c(C)n1Cc1cccs1 | 13.2% |

| SMILES | inhibition |
| --- | --- |
| O=C(CSc1ncnc2scc(-c3ccccc3)c12)Nc1ccc(C(=O)O)cc1 | 24.9% |
| Cc1ccc2c(c1)c(=O)c1c3n2CCN(C(=O)CCl)C3CC1 (stereo unspecified) | 105% (active) |
| COc1ccc(/C=C/C(=O)Oc2ccc(C)cc2)cc1 | -12.4% |
| O=S(=O)(c1ccccc1)N1CCC2(CC1)CO2 | 75.5% (active) |
| COc1ccc2ccccc2c1/C=N\NC(=O)c1ccc(C)s1 | -3.2% |
| O=C(Nc1cccc(NC(=O)c2cccs2)c1)c1ccc([N+](=O)[O-])o1 | 36.9% (active) |
| Cc1cccc(-n2cc(-c3ccccc3)c3c(N4CCOCC4)ncnc32)c1 | 56.2% (active) |
| O=C(CN1CCOCC1)N/N=C/c1ccc(-c2cccc(Cl)c2Cl)o1 | -9.3% |
| O=C(O)c1ccc(NS(=O)(=O)c2cccc(C(=O)Nc3ccc(Br)cc3)c2)cc1 | -13.1% |
| Cc1ccc(NC(=O)c2cncc(Br)c2)c(O)c1 | 66% (active) |
| Cc1ccc(CNC(=O)C2CCN(c3nn4c(=O)cc(C)nc4s3)CC2)cc1 | -23.9% |
| CCOC(=O)CNC(=O)c1cc(-c2ccc3c(c2)OCCO3)oc1C | -24% |
| O=C(CN1CC[n+]2c(-c3cccs3)csc21)c1ccc(Br)cc1 | 5% |
| O=C(CCCn1c(=O)[nH]c2ccccc2c1=O)Nc1ccc(F)cc1 | -2.3% |
| Cc1[nH]n(-c2ccccc2)c(=O)c1C(=O)c1ccccc1 | -3.5% |
| CCCNC(=O)c1ccc(N2CCC3(CC2)CC(c2ccccc2)=NO3)c(NC(=O)c2ccccc2)c1 | 21.3% |
| O=C(Nc1ccccc1)c1cn2ccccc2n1 | 1.1% |
| Cc1ccc2c(c1)c(N=O)c(O)n2Cc1ccc(Cl)cc1 | 31.7% |
| O=C1/C(=C/c2ccc([N+](=O)[O-])cc2)C=C(c2ccccc2)N1c1ccccc1 | -31.4% |
| CNc1ccccc1C(C)(C)c1cc(-c2cccc([N+](=O)[O-])c2)no1 | -54.1% |
| CC(C)c1ccccc1NC(=O)COC(=O)c1c2c(nc3ccccc13)CCN(Cc1ccccc1)C2 | 29.8% |
| Cc1cc(S(=O)(=O)Nc2ccc3cn[nH]c3c2)c(C)cc1Cl | -20.3% |
| [S-]C(=Nc1ccc(Cl)cc1)N[n+]1ccccc1 | 104% (active) |

| SMILES | inhibition |
| --- | --- |
| Cc1ccc(-c2ccc(S(=O)(=O)NCC3CCCO3)cc2)cc1 (stereo unspecified) | 47.8% |
| CC(=O)COc1cc2c(-c3cc4ccccc4o3)cc(=O)oc2cc1C | 40.5% |
| Cc1cc2oc(=O)sc2cc1NS(=O)(=O)c1cccc2cccnc12 | -17.4% |
| O=c1[nH]nc(SCCS(=O)(=O)c2ccc(F)cc2)n1-c1ccccc1 | -11.2% |
| COc1ccc(/C=C/C(=O)c2ccc(Cl)s2)cc1O | -46% |
| O=C(NC(=S)N1CCN(Cc2ccc3c(c2)OCO3)CC1)c1ccc(Cl)cc1 | -3.6% |
| COc1ccc(C2(c3ccc(OC)cc3)NC(=O)N(CC(=O)N(C)C)C2=O)cc1 | -33.1% |
| COC(=O)CSC1=C(C#N)C(=O)NC(c2ccccc2)S1 (stereo unspecified) | 38.8% |
| O=C(CCCN1C(=O)/C(=C/c2cccs2)SC1=S)Nc1cccc(C(=O)O)c1 | -20.6% |
| Cc1ccc2c(c1)CCCN2C(=O)Nc1ccc2c(c1)OCO2 | -2.3% |
| COc1ccc(N/C=C/C(=O)c2ccccc2)cc1 | -59% |
| CCOC(=O)C1=C(C)NC(=O)NC1c1ccc2c(c1)OCO2 (stereo unspecified) | 18% |
| O=C(NN=C1CCCC1)c1cc(Br)ccc1O | -58.6% |
| Oc1ccc(N=Nc2ccc3c(c2)OCCO3)c(O)c1 | -2.2% |
| CC(=O)Nc1cccc(C(=O)/C=C/c2ccc(/C=C/C(=O)c3cccc(NC(C)=O)c3)cc2)c1 | 85.5% (active) |
| CCN(CC)C(=O)Cn1cc(C(=O)C(=O)N(CC)C2CCCCC2)c2ccccc21 | -4.6% |
| Cc1ccc2cc(NC(=O)CC(CC(=O)O)c3ccccc3)ccc2n1 (stereo unspecified) | -10.4% |
| Cn1nccc1C(=O)N1CCN(c2cccc(C(F)(F)F)c2)CC1 | -2.5% |
| Cc1ccccc1OCC(=O)N/N=C/c1c(C)nn(-c2ccccc2)c1Cl | -26.9% |
| O=C(CN1CCN(Cc2ccccc2)CC1)Nc1ccc([N+](=O)[O-])cc1C(=O)Nc1ccccc1F | -2.7% |
| COc1ccccc1CNC(=O)C1CCN(C(=O)c2sccc2-n2cccc2)CC1 | -18.4% |
| Cc1ccc(C)c(C(=O)N(C)CC(=O)Nc2ccccc2C(F)(F)F)c1 | 35.4% |
| O=c1c(Cl)c(N2CCCCC2)cnn1-c1nc2ccccc2[nH]1 | 74.8% (active) |

| SMILES | inhibition |
| --- | --- |
| CCC1OC2(C)OC(=N)C1(C#N)C(C#N)(C#N)C2c1ccccc1 (stereo unspecified) | -1.7% |
| CC(C)c1ccc(C(O)c2nc3ccccc3n2C)cc1 (stereo unspecified) | 76.4% (active) |
| O=C(N/N=C/c1ccc(OC(=O)c2cccc(F)c2)cc1)c1cccnc1 | -21% |
| COc1cccc2c1OCC(C(=O)O)C2 (stereo unspecified) | -26.7% |
| CC(C)C1Cc2c(sc3[nH]c(=S)n(Cc4ccccc4)c(=O)c23)CO1 (stereo unspecified) | 92.4% (active) |
| Cc1ccc(C(=O)NC(=S)/C=C2\N(C)c3ccccc3C2(C)C)cc1 | 15.2% |
| Cc1ccc(-c2csc(C3=C(O)CN(NC(=O)c4ccc([N+](=O)[O-])cc4)C3=N)n2)cc1 | 3.2% |
| CCCCCCCCCCCCCCCC[n+]1cccc2ccccc21 | 37.4% |
| Nc1ccc(-c2ccc(C(=O)O)s2)cn1 | -26.1% |
| Cc1cccc(CS(=O)(=O)c2ncc(Cl)c(C(=O)NCc3ccc4c(c3)OCO4)n2)c1 | 70.3% (active) |
| O=C1CCCCC(=O)N(c2ccccc2)c2ccccc21 | 7.2% |
| COc1ccc(/C=C/C(=O)N2CCN(c3ccccn3)CC2)cc1 | -37.3% |
| O=C(Cn1nnc2ccccc21)N/N=C\c1cccs1 | -35.5% |
| CCCCNC(=S)N(C)/N=C/c1c(F)cccc1F | -5.6% |
| CCOc1ccc(C(=O)c2ccccc2C(=O)O)cc1OCC | -35.3% |
| COC(=O)c1cccc(NC(=O)Cn2nnc3ccccc32)c1 | -17.8% |
| O=C(COc1ccccc1)OC(C(=O)c1ccccc1)c1ccccc1 (stereo unspecified) | -26.7% |
| C/C(=N\NC(=O)c1cccc2ccccc12)c1cccs1 | -68.3% |
| N#C/C(=C(/O)c1ccc(-c2cccc([N+](=O)[O-])c2)o1)c1nc2ccccc2s1 | 101% (active) |
| CC(C)(C)c1ccc(C(=O)OC/C(O)=C(\C#N)c2nc3ccccc3s2)cc1 | 92% (active) |
| CCOC(=O)c1cnc(N2CCN(c3ccccc3)CC2)[nH]c1=O | 1.6% |
| CCN1CCN(CC(=O)N2N=C(c3cccs3)CC2c2ccc(C)cc2)C(=O)C1=O (stereo unspecified) | -19.6% |
